The values that follow come from PubChem BioAssay.

Experiment [1] in a line: compounds altering circadian rhythm period length – cell-based, LOPAC library, luminescence reporter (AID 2774).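 Further: values are relative to mean of DMSO wells on each plate.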 The following applies: circadian reporter cells, at 7 µM, actives lie on both sides.
Experiment [2] deals with Hepatitis C virus NS3 helicase. In words: blockers of NS3h binding to ssDNA – biochemical, fluorescence polarization, LOPAC1280 library, primary screen (AID 687035; in the data active means inhibition above about 37%). The following applies: Purified HCV NS3 helicase, Cy5-dT15 ssDNA binding fluorescence polarization; stronger effect = higher value; concentration not given here. On the technique in general: Polarisation of emitted light reports the rotation of a fluorescent probe.

Experiment [3] in a line: compounds altering Cy5-DNA-NS3h complex signal – biochemical, LOPAC1280, artefact control for HCV NS3 helicase inhibitor project (AID 687037). The following applies: Cy5-DNA-NS3h complex fluorescence interference counterscreen.
The nature of experiment [4]: blockers of cellular phospholipid synthesis – cell-based, LOPAC library, screen 4, primary screen (AID 1347384). The following applies: animal cells, phospholipid biosynthesis inhibition screen; at 10 µM.
For experiment [5], the target named is ATP-dependent translocase ABCB1 (Homo sapiens) (UniProt P08183). Kind of experiment: P-glycoprotein substrate transport blockade – cell-based (AID 377; in the data active means fluorescence slope change above about 50%). The following applies: MDR1-expressing cells, fluorescent substrate accumulation slope; stronger effect = higher value; concentration not given here.
Chain of ATP-dependent translocase ABCB1 (Homo sapiens) (P08183 whole entry, looked up): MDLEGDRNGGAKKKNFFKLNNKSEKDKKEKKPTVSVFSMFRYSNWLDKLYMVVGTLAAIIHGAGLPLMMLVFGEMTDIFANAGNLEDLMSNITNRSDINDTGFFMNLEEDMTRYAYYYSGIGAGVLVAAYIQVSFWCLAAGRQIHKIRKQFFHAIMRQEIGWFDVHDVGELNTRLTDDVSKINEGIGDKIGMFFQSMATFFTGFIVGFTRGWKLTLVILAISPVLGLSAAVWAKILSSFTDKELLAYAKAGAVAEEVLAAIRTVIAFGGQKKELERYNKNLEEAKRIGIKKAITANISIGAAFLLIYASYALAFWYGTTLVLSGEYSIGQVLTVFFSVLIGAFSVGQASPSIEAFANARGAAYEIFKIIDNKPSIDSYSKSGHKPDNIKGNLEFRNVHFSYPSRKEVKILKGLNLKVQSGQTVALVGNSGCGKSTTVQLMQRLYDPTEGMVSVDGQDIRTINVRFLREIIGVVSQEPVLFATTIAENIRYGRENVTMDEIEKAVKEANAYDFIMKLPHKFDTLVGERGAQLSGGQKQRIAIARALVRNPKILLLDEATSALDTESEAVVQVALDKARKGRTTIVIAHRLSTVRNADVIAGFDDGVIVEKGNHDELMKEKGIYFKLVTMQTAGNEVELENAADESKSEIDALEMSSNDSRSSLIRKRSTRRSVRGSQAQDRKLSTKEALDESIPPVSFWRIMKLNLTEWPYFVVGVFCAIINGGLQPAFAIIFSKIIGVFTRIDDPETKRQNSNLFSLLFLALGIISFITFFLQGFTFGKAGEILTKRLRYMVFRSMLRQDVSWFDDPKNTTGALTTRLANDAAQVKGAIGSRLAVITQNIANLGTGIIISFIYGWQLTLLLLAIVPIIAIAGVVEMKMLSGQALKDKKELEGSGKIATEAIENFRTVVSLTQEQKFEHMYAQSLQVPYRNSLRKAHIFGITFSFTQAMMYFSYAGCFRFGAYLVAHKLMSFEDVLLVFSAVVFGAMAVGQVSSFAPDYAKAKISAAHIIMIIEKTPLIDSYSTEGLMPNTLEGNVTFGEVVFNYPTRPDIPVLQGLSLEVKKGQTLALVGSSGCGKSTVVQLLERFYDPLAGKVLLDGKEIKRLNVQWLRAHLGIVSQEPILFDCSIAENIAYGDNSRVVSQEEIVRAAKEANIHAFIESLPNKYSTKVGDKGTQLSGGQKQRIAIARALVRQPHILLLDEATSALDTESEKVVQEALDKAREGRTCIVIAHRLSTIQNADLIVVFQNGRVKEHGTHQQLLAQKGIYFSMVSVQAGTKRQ
The nature of experiment [6]: compounds altering viability of human ES cells (AID 493140).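 Further: cells exposed to compounds for four days before counting.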 Conditions: human embryonic stem cell survival screen; stronger effect = higher value.
For experiment [7], the system named is Aerobactin synthetase IucA (Klebsiella pneumoniae). Kind of experiment: inhibition of K. pneumoniae IucA enzyme – biochemical, Tocris library, absorbance (AID 1345561).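 Further: 100% = enzyme without compound and 0% = no enzyme.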 The following applies: purified IucA enzyme assay, absorbance (OD) read-out; stronger effect = lower value;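 tested at 8 µM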.
Experiment [8] in a line: viability loss in pontine glioma line – cell-based, SU-DIPG-XVII, MIPE5.0, CellTiter-Glo, qHTS, dose response (AID 1347060; cut-off not given, nearly all actives have AC50 up to about 26 µM). The following applies: CellTiter-Glo ATP luminescence. A general note: Cellular ATP, detected with luciferase, serves as a proxy for viable cell number.
Experiment [9] in a line: viability loss in pontine glioma line – cell-based, JHH-DIPG-1, MIPE4.0, CellTiter-Glo, qHTS, dose response (AID 1347062; cut-off not given, nearly all actives have AC50 up to about 27 µM;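 on AC50: cells exposed to compound for two days before readout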). The following applies: JHH-DIPG-1 viability, CellTiter-Glo ATP luminescence.
The nature of experiment [10]: viability loss in pontine glioma line – cell-based, SU-DIPG-IV, MIPE4.0, CellTiter-Glo, qHTS, dose response (AID 1347063; cut-off not given, nearly all actives have AC50 up to about 30 µM;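 further: compound exposure lasted 48 hours before the viability readout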). The following applies: CellTiter-Glo ATP luminescence.
The nature of experiment [11]: viability loss in pontine glioma line – cell-based, SU-DIPG-XIII, MIPE5.0, CellTiter-Glo, qHTS, dose response (AID 1347064; cut-off not given, nearly all actives have AC50 up to about 23 µM). Conditions: CellTiter-Glo ATP luminescence.
Experiment [12] is described as follows: growth inhibition of DIPG cells – cell-based, MIPE4.0 library, CellTiter-Glo luminescence, qHTS (AID 1347066; cut-off not given, nearly all actives have AC50 up to about 30 µM;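 further: cells exposed to compound for 48 hours before readout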). The following applies: SU-DIPG-VI viability, CellTiter-Glo ATP luminescence.
Experiment [13] in a line: blockers of polyQ-driven CASP3 activation – cell-based (AID 1583). Conditions: polyglutamine-induced caspase-3 activation, cell assay; stronger effect = higher value;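 tested at 10 µM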.
Experiment [14] in a line: yeast 75Q aggregation reduction – 75Q-TubU reporter (AID 1593). Conditions: Yeast 75Q polyglutamine aggregation reporter.
A short description of experiment [15]: restoration of touch response, mutant HTT neurons – whole organism, C. elegans mechanosensory neurons, N-terminal huntingtin (AID 1599). Conditions: C. elegans polyQ-huntingtin mechanosensory neurons, stronger effect = higher value.
Experiment [16] can be described thus: blockers of cytochrome c efflux from mitochondria – biochemical, purified mitochondria (AID 1603).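 Further: mouse liver mitochondria challenged with calcium chloride; signal normalized to the plate average as 100%.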 Conditions: stronger effect = lower value.
Experiment [17] is described as follows: polyglutamine aggregate formation blockers (AID 1604). Conditions: polyglutamine-induced protein aggregation inhibition assay; stronger effect = higher value; tested at 2.5 µM.
Experiment [18] in a line: glutamate transport activators, MN-1 cells, MN-1 cell line (AID 1612).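 Further: tested at 1 µM final; 0% = mean of DMSO vehicle wells on each plate; positive means more glutamate uptake than control and negative means less.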 Conditions: MN-1 motor neuron cells, stronger effect = higher value.
The nature of experiment [19]: 75Q-TubH aggregate inhibition, S. cerevisiae, yeast (AID 1616). The following applies: S. cerevisiae 75Q-TubH polyglutamine aggregation suppression; stronger effect = higher value.
In experiment [20] the target is Mitogen-activated protein kinase 7 (Homo sapiens) (UniProt Q13164). In words: Gal4-ERK5 driven luciferase induction – cell-based, HTS, primary screen (AID 1508626;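 active means luciferase signal above three times the same-plate solvent-only control wells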;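 further: luciferase driven by Gal4-ERK5 fusion binding five Gal4 sites before minimal TATA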). Conditions: HeLa Gal4-ERK5 transactivation, 18 h, at 5 µM, stronger effect = higher value.
Chain of Mitogen-activated protein kinase 7 (Homo sapiens) (Q13164 whole entry, looked up, the tested form may be a part): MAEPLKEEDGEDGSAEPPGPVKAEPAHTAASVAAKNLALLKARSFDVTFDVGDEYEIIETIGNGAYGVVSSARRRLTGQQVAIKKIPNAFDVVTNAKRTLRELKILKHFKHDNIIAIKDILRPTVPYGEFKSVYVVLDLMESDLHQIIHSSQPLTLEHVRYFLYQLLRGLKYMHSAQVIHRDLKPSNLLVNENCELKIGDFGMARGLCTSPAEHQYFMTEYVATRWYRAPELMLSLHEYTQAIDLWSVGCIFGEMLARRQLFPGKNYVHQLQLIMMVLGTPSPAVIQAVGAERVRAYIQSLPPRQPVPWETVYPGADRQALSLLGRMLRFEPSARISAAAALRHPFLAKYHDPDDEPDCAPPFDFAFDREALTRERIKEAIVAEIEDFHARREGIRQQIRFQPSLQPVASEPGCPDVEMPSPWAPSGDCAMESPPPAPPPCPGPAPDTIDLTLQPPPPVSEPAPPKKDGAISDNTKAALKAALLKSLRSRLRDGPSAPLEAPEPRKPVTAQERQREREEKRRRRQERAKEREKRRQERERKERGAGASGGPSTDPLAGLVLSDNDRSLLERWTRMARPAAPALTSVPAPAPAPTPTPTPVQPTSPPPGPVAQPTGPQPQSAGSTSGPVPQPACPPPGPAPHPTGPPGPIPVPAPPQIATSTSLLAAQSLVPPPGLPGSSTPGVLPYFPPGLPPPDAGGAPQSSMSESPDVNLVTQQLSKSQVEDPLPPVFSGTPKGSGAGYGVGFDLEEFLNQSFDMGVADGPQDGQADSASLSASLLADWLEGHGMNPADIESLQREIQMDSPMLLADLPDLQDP

Records with an inconclusive call do not appear. For part of these data: Entries with a potency or affinity are not part of this list. Calls of active or inactive are those of the source. Unless noted, how the calls were made is not given here.

For orientation: inhibition means the relative decrease from the control value, in per cent. Regarding `c1ccc(-c2ccccn2)nc1`, the period change in experiment [1] is -0.19 h (inactive). The inhibition in [2] was -3% (inactive). The fluorescence ratio (interference) in experiment [3] is 1 (inactive). Further, in experiment [4], the result was inactive.
With `CN(C)[C@@H]1C(=O)C(C(=O)NCN2CCCC2)=C(O)[C@@]2(O)C(=O)C3=C(O)c4c(O)cccc4[C@@](C)(O)C3CC12` (some centres not stated), in [5], the fluorescence slope change was 66.4% (active). Moreover, the survival in experiment [6] is 2.5 (inactive).
As usually defined, the remaining activity is the signal under treatment as a percentage of the control signal. Turning to `C=C1/C(=C\C=C2/CCC[C@]3(C)[C@@H]([C@H](C)/C=C/[C@@H](O)C4CC4)CC[C@@H]23)C[C@@H](O)C[C@@H]1O`, the remaining activity in experiment [7] is 98% (inactive).
Regarding `O=c1[nH]c2ccccc2c2ccccc12`, the period change in [1] is 0.13 h (inactive). Moreover, the inhibition in experiment [2] is -3% (inactive). For the same compound, in [3], the fluorescence ratio (interference) was 1 (inactive). For the same compound, the outcome in experiment [4] was inactive.
`O=C(OC1C[C@@H]2CC3C[C@H](C1)N2CC3=O)c1c[nH]c2ccccc12` (some centres not stated): in experiment [4], the result was inactive.
Turning to `CO[C@H]1/C=C/O[C@@]2(C)Oc3c(C)c(O)c4c(O)c(c5c(c4c3C2=O)NC2(CCN(CC(C)C)CC2)N=5)=NC(=O)/C(C)=C\C=C\[C@H](C)[C@H](O)[C@@H](C)[C@@H](O)[C@@H](C)[C@H](OC(C)=O)[C@@H]1C`, the survival in [6] was 5.5 (inactive).
Take `CCCc1nc(C(C)(C)O)c(C(=O)O)n1Cc1ccc(-c2ccccc2-c2nn[nH]n2)cc1`: the outcome in experiment [8], in experiment [9], in experiment [10], in experiment [11] and in experiment [12] was inactive.
Consider `CC(C(O)c1ccc(O)cc1)N1CCC(Cc2ccccc2)CC1` (configuration not stated), for which the fluorescence slope change in experiment [5] was 23.8% (inactive). Moreover, the period change in experiment [1] is 0.3 h (inactive). Also, the survival in experiment [6] is 3.25 (inactive). Moreover, in [2], the inhibition is -4% (inactive). For the same compound, the fluorescence ratio (interference) in [3] was 0.9 (inactive). In addition, the compound was classed as inactive in [4].
For `COc1cc(N)c(Cl)cc1C(=O)N[C@@H]1CCN(CCCOc2ccc(F)cc2)C[C@@H]1OC`, the remaining activity in experiment [7] was 111% (inactive).
As for `CCC(=O)NS(=O)(=O)c1ccc(-c2c(-c3ccccc3)noc2C)cc1`, in [8], the result was inactive.
With `CO[C@H]1O[C@@H]2O[C@@]3(C)CC[C@H]4[C@H](C)CC[C@@H]([C@H]1C)[C@@]24OO3`, the outcome in experiment [8], in experiment [9], in experiment [10], in experiment [11] and in experiment [12] was inactive.
For the compound `CN(C)CC/C=C1/c2ccccc2COc2ccccc21`, the inhibition in experiment [13] was -9.13%. Moreover, the score in experiment [14] worked out at 1.4. The same compound came in with a rescue above control in experiment [15] of 2.19. For the same compound, in experiment [16], the cytochrome c release ratio came to 0.69. The compound further registered an inhibition of aggregation in [17] of 92.3%. Also, in experiment [18], the glutamate uptake change is 2.11%. For the same compound, in [19], the aggregation suppression score was 1.19. In addition, the remaining activity in experiment [7] was 123% (inactive).
With `C[C@]12C=CC(=O)C=C1CC[C@@H]1[C@@H]2[C@@H](O)C[C@@]2(C)[C@H]1CC[C@]2(O)C(=O)COC(=O)CCC(=O)O`, the luciferase signal in experiment [20] is 80 AU (inactive).
In the case of `CCN(CC)CCOc1ccc(C(=C(Cl)c2ccccc2)c2ccccc2)cc1`, the luciferase signal in experiment [20] was 68 AU (inactive).
Take `CS(=O)(=O)c1ccc(-c2cc(Br)sc2-c2ccc(F)cc2)cc1`: the remaining activity in [7] is 111% (inactive).
Regarding `CC(C)N=c1cc2n(-c3ccc(Cl)cc3)c3ccccc3nc-2cc1Nc1ccc(Cl)cc1`, the fluorescence slope change in experiment [5] is 72.8% (active). The survival in [6] was 11.8 (inactive). Also, in experiment [20], the luciferase signal is 104 AU (inactive).
In general, AC50 refers to the concentration at which the activity in the assay is half-maximal. Take `CC(=O)SCC(Cc1ccccc1)C(=O)NCC(=O)OCc1ccccc1` (configuration not stated): the fluorescence slope change in experiment [5] is 12.8% (inactive). In experiment [6], the survival was 6.5 (inactive). For the same compound, the compound was classed as inactive in experiment [8] and in experiment [11]. The AC50 in [9] is 469 nM (active); in experiment [10], 833 nM (active).
As to `C#C[C@]1(O)CC[C@H]2[C@@H]3CCC4=Cc5oncc5CC4(C)[C@H]3CCC21C` (some centres not stated), the period change in experiment [1] is 0.035 h (inactive). In addition, the inhibition in [2] is 0% (inactive). Besides, in experiment [3], the fluorescence ratio (interference) was 1 (inactive). Moreover, the outcome in experiment [4] was inactive.
On to `CO/N=C(/C(=O)N[C@@H]1C(=O)N2C(C(=O)O)=C(COC(N)=O)CS[C@H]12)c1ccco1`, for which, in experiment [5], the fluorescence slope change was -2.3% (inactive). For the same compound, in experiment [6], the survival is 3.92 (inactive).
